Measurements taken from the supplement of paper PMC11732987, “Enantioselective OTUD7B fragment discovery through chemoproteomics screening and high-throughput optimisation” (Communications Chemistry, 2025).

Tests used:
Test in all cases: log2 ratio of Biotin-Ahx-Ub-VS probe labelling (fragment/DMSO); higher = less target engagement (more negative = stronger competition), active = hit call of the paper (q ≤ 0.05, log2 ratio ≤ -1)
Conditions in all cases: compound concentration: 200 uM; treatment time: 3 h
OTUD6B = target: T1, OTUD6B (UniProt Q8N6M0)
T1 sequence (whole entry): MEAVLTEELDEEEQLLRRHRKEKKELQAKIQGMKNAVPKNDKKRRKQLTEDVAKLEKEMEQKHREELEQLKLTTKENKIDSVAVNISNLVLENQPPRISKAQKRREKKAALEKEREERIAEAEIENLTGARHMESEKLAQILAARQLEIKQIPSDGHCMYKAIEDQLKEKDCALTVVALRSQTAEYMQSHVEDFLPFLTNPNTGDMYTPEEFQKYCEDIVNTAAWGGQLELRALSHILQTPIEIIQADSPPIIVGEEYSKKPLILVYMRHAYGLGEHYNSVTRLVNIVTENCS
How it was run: (§1)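 Each value is an average log2 ratio of fragment to vehicle, tested by unpaired t-test. The underlying Spectronaut label-free quantities were global-median-normalised, and only proteins with ≥2 unique peptides were included. Triplicate HEK293T lysate samples (495 µg) were exposed to fragment at 200 µM or vehicle for 3 h, then to Biotin-Ahx-Ub-VS at 0.5 µM final for 1 h, before NeutrAvidin enrichment of labelled DUBs, LysC and trypsin digestion, and diaPASEF LC-MS/MS.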

OTUD7B = target: T2, OTUD7B (UniProt Q6GQQ9)
T2 sequence (whole entry): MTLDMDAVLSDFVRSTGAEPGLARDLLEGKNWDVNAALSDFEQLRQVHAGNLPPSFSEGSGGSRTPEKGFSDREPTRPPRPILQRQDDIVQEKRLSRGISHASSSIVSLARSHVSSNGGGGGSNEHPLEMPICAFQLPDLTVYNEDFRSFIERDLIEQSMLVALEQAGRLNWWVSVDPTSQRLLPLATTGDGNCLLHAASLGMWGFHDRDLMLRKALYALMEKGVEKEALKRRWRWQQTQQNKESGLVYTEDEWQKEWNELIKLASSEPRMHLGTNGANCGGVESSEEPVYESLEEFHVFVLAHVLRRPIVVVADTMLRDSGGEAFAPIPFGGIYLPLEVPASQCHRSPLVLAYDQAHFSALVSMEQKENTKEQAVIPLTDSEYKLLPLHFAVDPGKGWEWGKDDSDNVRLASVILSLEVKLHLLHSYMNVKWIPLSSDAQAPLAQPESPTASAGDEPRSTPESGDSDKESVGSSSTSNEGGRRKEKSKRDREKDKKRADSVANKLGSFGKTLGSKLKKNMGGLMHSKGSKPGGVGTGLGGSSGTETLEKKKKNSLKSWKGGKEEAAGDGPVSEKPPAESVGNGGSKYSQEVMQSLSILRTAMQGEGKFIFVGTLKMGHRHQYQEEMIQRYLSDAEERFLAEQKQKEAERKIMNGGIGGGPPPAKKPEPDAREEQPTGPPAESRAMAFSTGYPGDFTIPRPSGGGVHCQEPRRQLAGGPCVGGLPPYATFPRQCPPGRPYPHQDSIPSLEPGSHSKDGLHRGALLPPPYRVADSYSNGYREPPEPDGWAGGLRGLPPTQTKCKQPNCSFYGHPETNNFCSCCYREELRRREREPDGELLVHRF
How it was run: as §1

PRPF8 = PRPF8 (UniProt Q6P2Q9)
How it was run: as §1

PSMD7 = target: T3, PSMD7 (UniProt P51665)
T3 sequence (whole entry): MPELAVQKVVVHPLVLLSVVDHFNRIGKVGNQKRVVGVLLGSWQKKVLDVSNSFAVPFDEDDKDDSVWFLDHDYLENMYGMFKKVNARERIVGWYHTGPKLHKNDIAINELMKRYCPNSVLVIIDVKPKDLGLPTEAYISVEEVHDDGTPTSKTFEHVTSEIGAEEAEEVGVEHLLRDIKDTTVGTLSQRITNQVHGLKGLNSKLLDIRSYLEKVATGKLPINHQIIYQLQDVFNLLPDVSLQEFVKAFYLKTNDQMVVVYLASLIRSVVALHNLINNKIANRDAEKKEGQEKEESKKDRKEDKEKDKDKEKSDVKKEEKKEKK
How it was run: as §1

UCHL1 = UCHL1 (UniProt P09936)
UCHL1, sequence (P09936 whole entry, looked up): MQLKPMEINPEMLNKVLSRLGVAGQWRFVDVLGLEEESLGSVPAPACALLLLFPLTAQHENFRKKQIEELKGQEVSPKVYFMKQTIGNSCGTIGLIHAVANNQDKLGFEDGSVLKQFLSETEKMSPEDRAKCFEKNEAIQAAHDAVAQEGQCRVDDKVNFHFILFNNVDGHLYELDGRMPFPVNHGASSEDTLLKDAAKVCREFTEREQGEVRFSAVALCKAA
How it was run: as §1

UCHL3 = target: T4, UCHL3 (UniProt P15374)
T4 sequence (whole entry): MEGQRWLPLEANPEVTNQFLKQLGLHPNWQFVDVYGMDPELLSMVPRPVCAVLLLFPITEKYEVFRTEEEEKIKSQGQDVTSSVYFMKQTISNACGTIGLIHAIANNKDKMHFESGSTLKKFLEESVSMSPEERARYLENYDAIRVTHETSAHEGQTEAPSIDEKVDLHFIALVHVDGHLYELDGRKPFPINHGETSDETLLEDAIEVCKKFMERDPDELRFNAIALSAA
How it was run: as §1

UCHL5 = target: T5, UCHL5 (UniProt Q9Y5K5)
T5 sequence (whole entry): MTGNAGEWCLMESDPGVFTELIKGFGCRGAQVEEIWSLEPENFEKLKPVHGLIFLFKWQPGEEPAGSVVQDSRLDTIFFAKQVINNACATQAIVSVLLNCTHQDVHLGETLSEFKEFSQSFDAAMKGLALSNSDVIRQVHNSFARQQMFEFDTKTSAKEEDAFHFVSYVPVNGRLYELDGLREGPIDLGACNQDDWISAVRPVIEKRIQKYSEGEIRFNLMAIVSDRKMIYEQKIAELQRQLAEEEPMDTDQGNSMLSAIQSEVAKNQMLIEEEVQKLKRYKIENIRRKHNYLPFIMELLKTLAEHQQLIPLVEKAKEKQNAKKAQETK
How it was run: as §1

USP10 = USP10 (UniProt Q14694)
USP10, sequence (Q14694 whole entry): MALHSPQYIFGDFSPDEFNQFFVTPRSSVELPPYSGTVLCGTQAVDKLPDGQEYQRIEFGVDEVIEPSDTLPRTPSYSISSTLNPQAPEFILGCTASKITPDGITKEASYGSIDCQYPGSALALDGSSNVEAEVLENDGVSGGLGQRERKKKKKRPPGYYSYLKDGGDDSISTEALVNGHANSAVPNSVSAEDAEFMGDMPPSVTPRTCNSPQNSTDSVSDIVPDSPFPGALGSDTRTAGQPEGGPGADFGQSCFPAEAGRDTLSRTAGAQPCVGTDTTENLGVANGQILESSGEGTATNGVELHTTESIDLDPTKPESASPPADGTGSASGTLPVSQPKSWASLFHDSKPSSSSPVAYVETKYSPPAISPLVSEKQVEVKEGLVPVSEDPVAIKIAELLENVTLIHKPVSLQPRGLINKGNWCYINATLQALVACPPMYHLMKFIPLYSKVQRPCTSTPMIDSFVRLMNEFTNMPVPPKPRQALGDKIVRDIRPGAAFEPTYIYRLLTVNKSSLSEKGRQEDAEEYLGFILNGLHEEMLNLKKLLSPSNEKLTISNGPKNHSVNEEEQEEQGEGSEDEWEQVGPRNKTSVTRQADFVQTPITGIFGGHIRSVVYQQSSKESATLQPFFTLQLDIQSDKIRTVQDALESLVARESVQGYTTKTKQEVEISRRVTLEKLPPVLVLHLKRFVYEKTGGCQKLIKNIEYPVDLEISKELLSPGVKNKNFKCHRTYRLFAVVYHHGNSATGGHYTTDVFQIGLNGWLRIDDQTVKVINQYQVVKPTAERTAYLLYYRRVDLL
How it was run: as §1

USP15 = target: T6, USP15 (UniProt Q9Y4E8)
T6 sequence (whole entry): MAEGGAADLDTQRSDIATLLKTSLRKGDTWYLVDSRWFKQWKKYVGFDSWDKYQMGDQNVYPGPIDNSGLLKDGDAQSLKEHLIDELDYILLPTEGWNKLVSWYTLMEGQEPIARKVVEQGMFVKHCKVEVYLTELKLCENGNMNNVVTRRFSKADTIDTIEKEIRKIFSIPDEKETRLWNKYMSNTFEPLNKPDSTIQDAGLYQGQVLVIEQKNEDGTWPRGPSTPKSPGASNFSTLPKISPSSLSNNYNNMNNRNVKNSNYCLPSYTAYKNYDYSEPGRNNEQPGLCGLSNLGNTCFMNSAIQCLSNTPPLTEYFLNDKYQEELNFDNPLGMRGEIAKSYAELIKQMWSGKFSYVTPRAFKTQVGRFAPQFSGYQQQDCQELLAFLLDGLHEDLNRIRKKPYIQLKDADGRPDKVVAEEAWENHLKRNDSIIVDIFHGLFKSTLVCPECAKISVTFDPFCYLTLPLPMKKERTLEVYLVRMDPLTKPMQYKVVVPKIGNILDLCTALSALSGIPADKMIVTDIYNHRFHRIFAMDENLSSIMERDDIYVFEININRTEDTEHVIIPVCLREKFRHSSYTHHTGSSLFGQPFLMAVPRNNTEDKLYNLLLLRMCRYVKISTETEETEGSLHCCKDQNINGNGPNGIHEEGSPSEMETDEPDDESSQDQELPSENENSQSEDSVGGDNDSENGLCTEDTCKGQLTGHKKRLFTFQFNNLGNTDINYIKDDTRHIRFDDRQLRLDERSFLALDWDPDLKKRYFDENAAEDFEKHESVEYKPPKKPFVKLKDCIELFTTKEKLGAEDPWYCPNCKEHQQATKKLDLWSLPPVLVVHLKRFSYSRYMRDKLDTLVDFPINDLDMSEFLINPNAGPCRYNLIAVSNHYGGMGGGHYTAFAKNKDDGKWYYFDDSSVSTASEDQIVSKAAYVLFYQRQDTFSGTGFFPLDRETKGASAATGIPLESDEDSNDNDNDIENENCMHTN
How it was run: as §1

USP16 = USP16 (UniProt Q9Y5T5)
USP16, sequence (Q9Y5T5 whole entry, looked up): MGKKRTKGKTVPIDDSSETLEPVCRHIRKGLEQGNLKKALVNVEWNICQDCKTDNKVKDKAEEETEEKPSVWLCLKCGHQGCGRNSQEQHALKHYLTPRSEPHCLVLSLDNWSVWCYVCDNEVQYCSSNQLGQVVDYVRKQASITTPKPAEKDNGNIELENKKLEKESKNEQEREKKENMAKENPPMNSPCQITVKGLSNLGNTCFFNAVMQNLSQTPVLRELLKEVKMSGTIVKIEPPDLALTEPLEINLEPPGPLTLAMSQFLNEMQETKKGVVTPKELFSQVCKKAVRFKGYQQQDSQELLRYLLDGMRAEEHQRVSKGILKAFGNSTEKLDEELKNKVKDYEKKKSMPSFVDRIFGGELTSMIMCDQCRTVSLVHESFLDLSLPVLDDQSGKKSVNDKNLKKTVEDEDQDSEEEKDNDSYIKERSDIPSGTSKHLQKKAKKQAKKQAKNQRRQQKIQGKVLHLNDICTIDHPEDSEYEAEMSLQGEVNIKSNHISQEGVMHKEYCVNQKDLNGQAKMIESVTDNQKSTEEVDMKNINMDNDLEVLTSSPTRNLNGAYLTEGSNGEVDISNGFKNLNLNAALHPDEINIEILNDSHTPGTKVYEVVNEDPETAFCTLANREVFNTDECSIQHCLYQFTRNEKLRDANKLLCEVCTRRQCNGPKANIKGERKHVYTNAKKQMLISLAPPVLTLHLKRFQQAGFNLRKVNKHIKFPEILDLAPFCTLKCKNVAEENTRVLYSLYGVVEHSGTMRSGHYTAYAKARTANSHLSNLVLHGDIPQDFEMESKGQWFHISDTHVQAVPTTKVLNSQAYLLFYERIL
How it was run: as §1

Measured: log2 ratio of Biotin-Ahx-Ub-VS probe labelling

CN(CCc1ncc(Br)cn1)C(=O)CCl.Cl
inactive: OTUD6B -0.311 | PRPF8 -0.0479 | PSMD7 -0.205 | UCHL3 0.504 | UCHL5 -0.318 | USP10 -0.276 | USP15 -0.463 | USP16 -0.32
active: OTUD7B -1.39 | UCHL1 -1.55
